Source: PubChem BioAssay AID2029 (NMMLSC, 2009)
“And” between values parts separate entries of the source, which are not always exact repeats. Equal entries are not always repeated. Among all 320,000 compounds or so, about 210 (0.066%) were called active. Shown is part of a subset that was picked to be rich in actives. Unmarked numbers belong to inactive results.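 How the source made its calls: active means GFP response relative to DMSO above a set limit, near the screen mean plus 3 SD (cut at about 150% in these data); inconclusive means Fewer than 70 cells measured for a yeast strain; inactive means the rest.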

Assay: modulators of CIT2-GFP expression in yeast, primary screen, S. cerevisiae, GFP fusion, multiplex flow cytometry, MLPCN library (AID 2029);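 further: ratio of well median GFP fluorescence to mean of DMSO wells on the plate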
Details: S. cerevisiae CIT2-GFP strain, 3 h, at 10 µM, hits give high values, 100 means same as DMSO wells

Row | SMILES | GFP response vs DMSO
1 | COc1ccc(C(=O)COC(=O)c2c(C)noc2C)cc1Cl | 98.9%
2 | CCCCn1c(N)c(N2CCOCC2)c(=O)n(CC(=O)NCCc2ccccc2)c1=O | 105%
3 | O=c1/c(=C/c2ccc(CNS(=O)(=O)c3ccccc3)o2)sc2n1CCN=2 | 107%
4 | CCOc1cc(CN2CCCC(CO)(Cc3ccc(F)cc3F)C2)ccc1OC (stereo unspecified) | 98%
5 | CC1CCN(C(=S)c2cccc([N+](=O)[O-])c2)CC1 | 102%
6 | O=C(CSc1ccc(C(F)(F)F)cc1[N+](=O)[O-])NCCOc1ccccc1 | 108%
7 | CC1=C2C(=O)OC(c3ccoc3)C2(C)CCC1 (stereo unspecified) | 103%
8 | CC1CCC(C(C)C)C(=O)/C1=C\c1ccc(NC(=O)CCC(=O)O)cc1 (stereo unspecified) | 103%
9 | CCCN(C(=O)CSc1nnc(N)s1)c1c(N)n(Cc2ccccc2)c(=O)[nH]c1=O | 102%
10 | CN(NS(=O)(=O)c1cccs1)c1ncc(C(F)(F)F)cc1Cl | 171% [may fluoresce green] (active)
11 | COc1ccc(-c2cc(=O)oc3cc(OCC(=O)N[C@@H](Cc4c[nH]c5ccccc45)C(=O)O)ccc23)cc1 | 110%
12 | COc1ccc(NC(=O)CCn2ccnc2)c(OC)c1 | 106%
13 | COc1cccc(NC(=O)CN(C)C(=O)c2cc(C3CC3)nn2-c2ccccc2)c1 | 106%
14 | COc1ccc([C@H]2CC(=O)C=C(/C=C/c3ccc(Cl)cc3)C2)cc1 | 104%
15 | O=C(NCCCn1ccnc1)/C(=C\c1ccccc1F)NC(=O)c1ccccc1 | 93.1%
16 | O=C(NCC1CCCO1)c1ccccc1-c1nc(-c2ccccc2Cl)no1 (stereo unspecified) | 77%
17 | CC(OC(=O)CNC(=O)c1ccco1)C(=O)Nc1ccc(Cl)cn1 (stereo unspecified) | 98.1%
18 | COc1ccc(NC(=O)CC(NC(C)c2ccccc2)C(=O)O)cc1 (stereo unspecified) | 101%
19 | CN(CC(=O)Nc1ccc(C(N)=O)cc1)S(=O)(=O)c1ccc2c(c1)OCCO2 | 110%
20 | COC(=O)C1=C(C)N(Cc2ccccc2)C(=NCCCOC(C)C)N[C@H]1c1ccccc1 | 69.2%
21 | COc1ccc(S(=O)(=O)NCCOc2ccccc2)cc1F | 94.3%
22 | O=C(COC(=O)C12CC3CC(CC(O)(C3)C1)C2)NC12CC3CC(CC(C3)C1)C2 | 88.4%
23 | Cc1ccc2nc(-c3ccc(NC(=O)CN(C)S(=O)(=O)c4ccccc4)cc3)sc2c1 | 111%

Row | SMILES | GFP response vs DMSO
24 | CC(C)NC(=O)C(c1ccc(F)cc1)N(C(=O)CCC(=O)Nc1ccccn1)c1ccccc1F (stereo unspecified) | 88.4%
25 | COc1cc(NS(=O)(=O)c2ccc(N/C=C(\C=O)c3nc4cc(Cl)ccc4o3)cc2)nc(OC)n1 | 103%
26 | Cc1cc(C(=O)COc2ccccc2Cl)c(C)n1C1CC1 | 80.4%
27 | CCOC(=O)/C=c1\s/c(=C\c2ccc(C#N)cc2)c(=O)n1CC(=O)Nc1cccc(C)c1C | 97.6%
28 | CC1(C)CC(CNCCC(c2ccc(F)cc2)c2ccco2)CCO1 (stereo unspecified) | 109%
29 | CC(=O)Nc1ccc(NC(=O)C(C)n2c3ccccc3c3nc(=O)cc(C)n32)cc1 (stereo unspecified) | 109%
30 | O=C(c1cc(COc2c(F)cccc2F)on1)N1CCSCC1 | 99.2%
31 | O=C(COC(=O)c1ccc(O)cc1O)c1ccc2c(c1)OCCO2 | 95.1%
32 | Cc1ccc(NC(=O)CN(C)C(=O)COC(=O)C(C)(C)Oc2ccc(Cl)cc2)cc1 | 109%
33 | CCCCC[C@@H]1C=C(C(=O)O)[C@H](c2ccc(C#N)cc2)N1S(=O)(=O)c1ccc(C)cc1 | 88.2%
34 | CC(C)c1ccc2c(c1)c(SC(C)(C)C)c(CC(C)(C)C(=O)O)n2Cc1ccc(Cl)cc1 | 112% and 88.8%
35 | CC(=O)Nc1ccc(S(=O)(=O)Nc2ccc(-c3ccc4nnc(C)n4n3)cc2)cc1 | 102%
36 | O=S(=O)(c1ccc(F)cc1)N1CCN=C1SCc1cccc(F)c1 | 104%
37 | CN1CCC(=NNC(=O)CN(c2cccc(Cl)c2)S(C)(=O)=O)CC1 | 95.2%
38 | Cc1noc(NS(=O)(=O)c2ccc(N3CC(O)=C(c4ccccc4)C3=N)cc2)c1C | 103%
39 | COc1ccccc1C(CNC(=O)c1ccc(C)c(S(=O)(=O)N2CCCCC2)c1)N(C)C (stereo unspecified) | 97.1%
40 | CCN(CC)S(=O)(=O)c1ccc(OC(C)C)c(N)c1 | 94.4%
41 | Cc1cc(NC(=O)/C=C/C(=O)N(CC(=O)NC2CCCC2)c2ccc(F)cc2)no1 | 96.7%
42 | CCc1ccc(S(=O)(=O)N/N=C\c2ccc([N+](=O)[O-])o2)cc1 | 91.7%
43 | Cc1ccc(S(=O)(=O)NCCCn2ccnc2)cc1C(=O)NC(C)C | 99.8%
44 | Cc1c(NC(=O)CSCc2ccccc2)cccc1C(=O)O | 106%
45 | O=C(CSc1nnc(Nc2ccccc2F)s1)NC1CCCC1 | 85.1%
46 | CC(=O)Nc1ccc(Nc2nc3c(S(=O)(=O)c4ccc(C)c(C)c4)nnn3c3ccccc23)cc1 | 106%

Row | SMILES | GFP response vs DMSO
47 | CC1(C)CC(=O)C=C(N2CCOCC2)C1 | 93.2%
48 | COCCCNC(=O)[C@H]1N2C(=O)c3ccccc3C2SC1(C)C (stereo partly specified) | 112%
49 | CCn1c(=O)c([N+](=O)[O-])c(NCc2ccc3c(c2)OCO3)c2ccccc21 | 88.2%
50 | Cc1ccccc1OC(=O)Cn1c(C(F)(F)F)nc2ccccc21 | 84.2%
51 | CCN(CC(=O)Nc1c(F)cccc1F)C(=O)CN1c2cccc3cccc(c23)S1(=O)=O | 104%
52 | Cc1cccc(C)c1NC(=O)C(Cl)C(=O)c1ccccc1 (stereo unspecified) | 87.7%
53 | N#Cc1nc(N)nc(N(c2ccccc2)c2ccccc2)n1 | 113%
54 | COc1ccc(C(=O)N2CCCCC2C(=O)Nc2ccc(-n3nc(C)cc3C)cc2)o1 (stereo unspecified) | 109%
55 | COc1cc(/C=C/C(=O)O)cc(S(=O)(=O)Nc2ccccc2SC)c1OC | 110%
56 | Cc1ccc(-c2nc(CS(=O)(=O)CC(=O)NCc3ccc4c(c3)OCO4)c(C)o2)cc1 | 94.3%
57 | COc1ccc(C(=O)NC2CC2)cc1OC1CCN(Cc2ccc(SC)cc2)CC1 | 114%
58 | O=C(N/C(=C\c1ccc([N+](=O)[O-])cc1)C(=O)N1CCOCC1)c1cccc(Br)c1 | 100%
59 | O=C(N/N=C/c1c[nH]c2ccccc12)c1ccccc1O | 80.8%
60 | CC(=O)NC1C(Oc2ccc(C=O)cc2)OC(COC(C)=O)C(OC(C)=O)C1OC(C)=O (stereo unspecified) | 102%
61 | CCOC(=O)Cn1c(=O)oc2cc(S(=O)(=O)N(C)Cc3ccco3)ccc21 | 96.1%
62 | O=C(N/C(=C\c1ccc(O)cc1)C(=O)N1CCCCC1)c1ccccc1 | 108%
63 | CCOc1cccc(-c2nnc(SCC(=O)NC3CC3)n2C)c1 | 98.9%
64 | Cc1cc(C)cc(NS(=O)(=O)c2ccc(Oc3ncc(C(F)(F)F)cc3Cl)cc2)c1 | 99.4%
65 | COc1ccc(C)cc1Nc1n[n+](-c2ccccc2)c(-c2cccc(Cl)c2Cl)s1 | 112%
66 | CCCCOc1ccc(C(=O)NCC(=O)OCC(=O)c2c(N)n(C)c(=O)n(C)c2=O)cc1 | 92.4%
67 | CN(C)S(=O)(=O)c1cccc(NC(=O)COc2ccc3ccccc3c2)c1 | 90.9%
68 | COc1ccccc1N1CCN(CC(=O)Nc2ccnn2C2CCCC2)CC1 | 98.2%
69 | CCC(C)(C)NC(=O)CN(C(=O)CCC(=O)Nc1nccs1)c1ccc2c(c1)OCO2 | 109%

Row | SMILES | GFP response vs DMSO
70 | CCN(CC)P(=O)(/C(Cl)=C\Nc1c(C)n(C)n(-c2ccccc2)c1=O)N(CC)CC | 113%
71 | CC(C)(C)n1nc(Cc2cccc3ccccc23)c(C#N)c1N | 91.2%
72 | CCSC1=NCCN1S(=O)(=O)c1ccc(F)cc1 | 151% (active)
73 | Cc1cccc([C@@H]2[C@@H]3C(=O)N(C)C(=O)[C@@H]3[C@@H]3C(=O)Nc4ccccc4C(=O)N23)c1 | 87.5%
74 | CC(C)C(NC(=O)C1CCC(C(C)(C)C)CC1)C(=O)NCCCN1CCCCC1 (stereo unspecified) | 94.8%
75 | COc1ccc(Nc2cc(Sc3ccc(OC)cc3)ncn2)cc1 | 86.2%
76 | O=C(NCc1nnc(SCC(=O)N2CCCc3ccccc32)o1)c1ccccc1F | 91.6%
77 | O=C(Oc1cccc(C(=S)N2CCOCC2)c1)c1cccc(Cl)c1 | 94.4%
78 | Cc1nc(-c2ccc(F)cc2)c(CC(=O)Nc2cc(S(=O)(=O)N3CCCCC3)ccc2C)s1 | 99.9%
79 | CCn1c(/C=C/c2ccc([N+](=O)[O-])o2)nc2ccccc2c1=O | 210% (active)
80 | COc1ccc(NC(=O)CN(Cc2ccccc2)S(C)(=O)=O)cc1OC | 101%
81 | CC[n+]1cc(C)ccc1/C=C/c1ccc(N(C)C)cc1 | 158% (active)
82 | CCc1n[nH]c(=S)n1/N=C/c1c[nH]c2ccc(Br)cc12 | 106%
83 | Nc1ccc(C(=O)OCC(=O)NC2CCS(=O)(=O)C2)cc1[N+](=O)[O-] (stereo unspecified) | 91.7%
84 | O=c1[nH]c(CN2CCN(S(=O)(=O)c3ccc4c(c3)OCCO4)CC2)nc2sc3c(c12)CCCC3 | 101%
85 | CCOC(=O)c1c(CN(C)C)n(-c2ccccc2)c2cc(Br)c(O)cc12 | 101%
86 | C/C(CCC(=O)OC[C@H]1O[C@H](C#Cc2ccccc2)C=C[C@@H]1Oc1ccc(C)cc1)=N\OC[C@@H](O)[C@H]1O[C@@H]2OC(C)(C)O[C@@H]2[C@H]1O | 109%
87 | O=C(O)C1CCN(C(=O)c2cc(F)cc3c2OCOC3)CC1 | 109%
88 | COc1ccc(-c2nc(CS(=O)(=O)CC(=O)NCc3cccc(Br)c3)c(C)o2)cc1 | 150% (active)
89 | COc1ccc(-n2nnc3c(=O)n(CC(=O)N4CCC(Cc5ccccc5)CC4)cnc32)cc1 | 89.3%
90 | Cc1cc(N=Nc2ccc3ccccc3c2)ccc1O | 97.3%
91 | C=CCNc1nc(Nc2ccc(Cl)cc2)nc(OC)n1 | 87%
